Structures are written as SMILES. Values joined by “and” are separate entries in the source; they are usually repeats but may differ in a detail not shown here. Equal values may be shown once. In all, about 5,300 compounds were measured (“PER2::LUC luminescence relative to vehicle control”: median about 0.96, highest 2% from about 1.3 on). This is one part of a sample in which the highest values are shown more often than they occur.

The subject of this test is mPer2Luc MEF. In words: PER2::LUC luminescence relative to vehicle control (fold of vehicle); higher = higher PER2::LUC reporter signal. To be noted: 10 µM. In a few lines: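 Each value gives PER2::LUC luminescence as fold of vehicle control, measured with the ONE-Glo luciferase assay system in mouse embryonic fibroblasts carrying the mPer2Luc reporter. Cells grown in DMEM with 10% FBS at 37 °C and 5% CO2 were seeded at ~3000 per well in 384-well plates. Library compounds were added at 10 μM 48 h later, and readings were taken 24 h and 30 h after treatment.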

On to `CCCCCCC(=O)CCCCCC/C=C/C[C@@H](O)[C@H](O)[C@@](N)(CO)C(=O)O`, for which the “PER2::LUC luminescence” value is, setting by setting: (time after treatment 24 h) 1.26; (time after treatment 30 h) 1.35.
For `CC1(C)C(=O)N(c2ccc(C#N)c(C(F)(F)F)c2)C(=S)N1c1ccc(C(N)=O)c(F)c1`, in that order: 1.06 and 1.11.
On the same counts, the results for `COC1=CC(=O)O[C@@H](/C=C/c2ccc3c(c2)OCO3)C1` are 0.149 and 0.152.
For `NCC(CC(=O)O)c1ccc(Cl)s1` (racemic), in that order: 1.04 and 0.985.
As for `Cc1[nH]c2ccc(O)cc2c1CCN`, the “PER2::LUC luminescence” value is, setting by setting: (time after treatment 24 h) 1.08 and 1.05; (time after treatment 30 h) 0.977 and 1.35.
Consider `CC[C@H](C)[C@@H]([C@@H](CC(=O)N1CCC[C@H]1[C@H](OC)[C@@H](C)C(=O)N[C@H](C)[C@@H](O)c1ccccc1)OC)N(C)C(=O)[C@@H](NC(=O)[C@@H](NC)C(C)C)C(C)C`, for which the “PER2::LUC luminescence” value was determined as 0.378 (time after treatment 24 h) and 0.38 (time after treatment 30 h).
On to `NC(=O)CI`, for which the “PER2::LUC luminescence” value (time after treatment 24 h) worked out at 1.59 and the “PER2::LUC luminescence” value (time after treatment 30 h) came out at 1.31.
For the molecule `COc1ccc(O)c(C(C)(C)C)c1.COc1ccc(O)cc1C(C)(C)C`, the “PER2::LUC luminescence” value is, setting by setting: (time after treatment 24 h) 0.868; (time after treatment 30 h) 1.18.
Regarding `COc1ccc(C(C)(C)C)cc1CN[C@H]1C2CCN(CC2)[C@H]1C(c1ccccc1)c1ccccc1`, the “PER2::LUC luminescence” value came out at 0.868 (time after treatment 24 h) and 0.939 (time after treatment 30 h).
For the molecule `NCCc1c[nH]c2ccc(O)cc12`, the “PER2::LUC luminescence” value is, setting by setting: (time after treatment 24 h) 0.925; (time after treatment 30 h) 0.97.
On the same counts, the results for `COc1cc2c(cc1F)C(c1ccccc1Cl)=Nc1c(n[nH]c1C)N2` are 0.461 and 0.367.
On the same counts, the results for `O=C(O)[C@@H]1C[C@H]2C[C@@H](CP(=O)(O)O)CC[C@H]2CN1` are 1.03 and 0.966.
Consider `CCN(CC)C(=O)NC1CC2c3cccc4[nH]cc(c34)CC2N(C)C1` (stereo not given), for which the “PER2::LUC luminescence” value reads like this: (time after treatment 24 h) 0.846; (time after treatment 30 h) 0.986.
As for `Cc1ncc(C[n+]2csc(CCO)c2C)c(=O)[nH]1`, the “PER2::LUC luminescence” value by setting is: (time after treatment 24 h) 1.01; (time after treatment 30 h) 0.895.
In the case of `N=C(N)NCCCCCCCCCCNC(=N)N`, the “PER2::LUC luminescence” value was found to be 0.972 (time after treatment 24 h) and 0.965 (time after treatment 30 h).
On the same counts, the results for `CC(=O)Oc1ccc(/C=C/c2cc(OC(C)=O)cc(OC(C)=O)c2)cc1` are 1.76 and 1.65.
For `COc1cc(=O)oc(/C=C/C=C/C=C/C(C)=C/[C@@]2(C)O[C@H](C)[C@](C)(O)[C@H]2O)c1C`, in that order: 0.952 and 0.913.
For the molecule `CC(=O)OCC1=C[C@H]2[C@@H]3C(C)(C)[C@]3(OC(=O)Cc3ccccc3)C[C@@H](C)[C@]2(O)[C@@H]2C=C(C)C(=O)[C@@]2(O)C1`, the “PER2::LUC luminescence” value runs as follows: (time after treatment 24 h) 1.21; (time after treatment 30 h) 1.09.
For `COc1ccc(/C=C/c2cc(O)cc(O)c2)cc1`, in that order: 1.69 and 1.76.
On the same counts, the results for `COc1c2c3c4c(c(OC)c(=O)c5c(O)cc(OC)c(c6c(OC)cc(O)c(c1=O)c63)c54)[C@@H](C(C)=O)[C@@](C)(O)C2` are 1.14 and 1.06.
On the same counts, the results for `COC1=CC(=O)O[C@@H](/C=C/c2ccccc2)C1` are 1.28 and 1.35.
Take `O=C(O)CF`: the “PER2::LUC luminescence” value (time after treatment 24 h) was found to be 1.08 and the “PER2::LUC luminescence” value (time after treatment 30 h) came to 1.08.
In the case of `NNC(N)=O`, the “PER2::LUC luminescence” value (time after treatment 24 h) was 1.09 and the “PER2::LUC luminescence” value (time after treatment 30 h) is 0.875.
On the same counts, the results for `OCC1C(O)C(O)C2C(O)CCN12` (stereo not given) are 1.1 and 1.08.
For `C[C@@H]1OC(=O)[C@H]2C[C@H]3CCCC[C@@H]3[C@@H](/C=C/[C@H]3CCC[C@H](C)N3C)[C@@H]12`, in that order: 0.807 and 0.884.
As for `CCCN1C[C@H](C)N([C@H](c2ccc(C(=O)N(CC)CC)cc2)c2cccc(OC)c2)C[C@H]1C`, the “PER2::LUC luminescence” value runs as follows: (time after treatment 24 h) 0.894; (time after treatment 30 h) 0.899.
On the same counts, the results for `CC(=O)OC12CC(C)C3(O)C4C=C(C)C(=O)[C@@]4(O)CC(CO)=C[C@H]3C1C2(C)C` (stereo not given in full) are 1.15 and 0.967.
On the same counts, the results for `COC1=CC(=O)O[C@@H](CCc2ccc3c(c2)OCO3)C1` are 0.859 and 0.763.
On to `CC(=O)Nc1cc([As](=O)(O)O)ccc1O`, for which the “PER2::LUC luminescence” value reads like this: (time after treatment 24 h) 1.04 and 1.02; (time after treatment 30 h) 1.06 and 0.878.
Take `COC(N)=O`: the “PER2::LUC luminescence” value amounted to 1.07 (time after treatment 24 h) and 1.01 (time after treatment 30 h).
Turning to `CC(C)CC(NC(=O)C(Cc1ccccc1)NC(=O)CNC(=O)C(C)NC(=O)C(N)Cc1ccc(O)cc1)C(=O)O` (stereo not given), the “PER2::LUC luminescence” value runs as follows: (time after treatment 24 h) 1.03; (time after treatment 30 h) 0.904.
For `CCCC(=O)O[C@@H]1[C@@H](C)[C@@]2(O)[C@@H](C=C(CO)C[C@]3(O)C(=O)C(C)=C[C@@H]23)[C@@H]2C(C)(C)[C@]12OC(=O)CCC`, in that order: 1.13 and 0.899.
On the same counts, the results for `O=[N+]([O-])c1cc([As](=O)(O)O)ccc1O` are 1.08 and 1.54.
As for `C=CCc1ccc(OC)cc1`, the “PER2::LUC luminescence” value worked out at 0.993 (time after treatment 24 h) and 0.968 (time after treatment 30 h).
On the same counts, the results for `Cc1o[nH]c(=O)c1CC(N)C(=O)O` (racemic) are 0.875 and 0.984.
As for `CC1=C[C@]23C(=O)[C@@H](C=C(CO)[C@@H](O)[C@]2(O)[C@H]1O)[C@H]1[C@@H](C[C@H]3C)C1(C)C`, the “PER2::LUC luminescence” value (time after treatment 24 h) was determined as 0.981 and the “PER2::LUC luminescence” value (time after treatment 30 h) stood at 0.957.
For `NC(CCCCCP(=O)(O)O)C(=O)O` (racemic), in that order: 1.22 and 1.09.
For `NCCc1ccccn1`, in that order: 0.99 and 1.45.
Turning to `NCCc1ccc(O)cc1`, the “PER2::LUC luminescence” value (time after treatment 24 h) was 1.03 and 0.947; the “PER2::LUC luminescence” value (time after treatment 30 h) was 0.942 and 0.934.
Take `CN(C(=O)Cc1ccc(Cl)c(Cl)c1)[C@H](CN1CCCC1)c1cccc(N=C=S)c1`: the “PER2::LUC luminescence” value was 0.676 (time after treatment 24 h) and 0.687 (time after treatment 30 h).
On the same counts, the results for `O=[N+]([O-])c1ccc([As](=O)(O)O)cc1` are 1.13 and 0.866.
For `C=C(C)c1cc2cc(C(C)=O)c(O)cc2o1`, in that order: 1.31 and 1.39.
Take `NCCc1ccccc1`: the “PER2::LUC luminescence” value by setting is: (time after treatment 24 h) 1.03; (time after treatment 30 h) 1.04.
For `Cn1cnc(CCN)c1`, in that order: 0.826 and 0.66.
Consider `C=CCN1CC[C@@]2(C)c3cc(O)ccc3C[C@@H]1C2C` (single isomer, unassigned; (+)), for which the “PER2::LUC luminescence” value came to 0.969 (time after treatment 24 h) and 0.939 (time after treatment 30 h).

These data come from the supplement of paper PMC9334596.
